Measured values published in PubChem BioAssay (NCI).
Where “and” joins values, the source holds several entries; their conditions need not be identical. Equal values may be shown once. This is part of a sample that, as a whole, favours compounds with a hit. Of some 83,000 tested, about 20% had one in any assay.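 Plates (96-well) were seeded with cells, treated with compound at one concentration, and incubated for 48 hours before percent growth was determined.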 Calls of active or inactive are those of the source. How the source made its calls: active means growth percent below 10; inactive means the rest.

Key:
Test in all cases: NCI-60 one-dose screen, 48 h (100 = growth as untreated, 0 = no growth, -100 = all killed)
Conditions in all cases: 10 µM unless noted
[1] = system: HCT-15 colon
[2] = system: HT29 colon
[3] = system: SNB-75 CNS
[4] = system: SNB-19 CNS
[5] = system: U251 CNS
[6] = system: PC-3 prostate
[7] = system: SK-MEL-5 melanoma
[8] = system: UACC-62 melanoma
[9] = system: LOX IMVI melanoma
[10] = system: SK-MEL-2 melanoma
[11] = system: EKVX NSCLC
[12] = system: SN12C renal
[13] = system: UO-31 renal
[14] = system: TK-10 renal
[15] = system: ACHN renal
[16] = system: CAKI-1 renal
[17] = system: A498 renal
[18] = system: CCRF-CEM leukemia
[19] = system: MOLT-4 leukemia
[20] = system: SK-MEL-28 melanoma

Row | SMILES | growth [1] | growth [2] | growth [3] | growth [4] | growth [5] | growth [6] | growth [7] | growth [8] | growth [9] | growth [10] | growth [11] | growth [12] | growth [13] | growth [14] | growth [15] | growth [16] | growth [17] | growth [18] | growth [19] | growth [20]
1 | COc1cc(CNC(=O)CCCC/C=C/C(C)C)ccc1O | 104% (inactive) and 96.9% (inactive) | 104% (inactive) | 93% (inactive) and 100% (inactive) | 90.9% (inactive) and 104% (inactive) | 101% (inactive) and 98% (inactive) | 86.6% (inactive) and 88.1% (inactive) | 97.8% (inactive) and 97.5% (inactive) | 96.6% (inactive) and 104% (inactive) | 89% (inactive) and 86.9% (inactive) | 93.3% (inactive) and 108% (inactive) | 103% (inactive) and 97.3% (inactive) | 92.4% (inactive) and 91.9% (inactive) | 57.7% (inactive) and 59% (inactive) | 200% (inactive) and 103% (inactive) | 99.7% (inactive) | 92.1% (inactive) and 82.2% (inactive) | 112% (inactive) and 113% (inactive) | 55.8% (inactive) and 58.3% (inactive) | 84.2% (inactive) and 73.4% (inactive) | –
2 | Cc1nc(Nc2ncc(C(=O)Nc3c(C)cccc3Cl)s2)cc(N2CCN(CCO)CC2)n1 | 32.5% (inactive) and 21.3% (inactive) | 5.06% (active) and -19.7% (active) | -32.6% (active) and -35.7% (active) | 68.7% (inactive) and 40.1% (inactive) | 57.6% (inactive) and 37.2% (inactive) | 54.1% (inactive) and 40.7% (inactive) | 66.6% (inactive) and 53.8% (inactive) | 55.3% (inactive) and 34.9% (inactive) | -66.3% (active) and -93.8% (active) | – | 41.5% (inactive) and 33.2% (inactive) | 24% (inactive) and 18.3% (inactive) | -0.429% (active) and -14.3% (active) | -7.96% (active) and -61.7% (active) | 1.96% (active) and -15.4% (active) | -44.3% (active) and -28.7% (active) | -24.2% (active) and -40.1% (active) | 77.3% (inactive) and 41.6% (inactive) | 66.1% (inactive) and 29.6% (inactive) | 64% (inactive) and 36% (inactive)
3 | O=[N+]([O-])c1cc(C(F)(F)F)ccc1Sc1ccc(C(F)(F)F)cc1[N+](=O)[O-] | 71.2% (inactive) | 18.5% (inactive) | 86% (inactive) | 91.5% (inactive) | 83.9% (inactive) | 84.6% (inactive) | 82.7% (inactive) | 77.8% (inactive) | 28.1% (inactive) | 73.3% (inactive) | 87% (inactive) | 72.8% (inactive) | 77.3% (inactive) | 98.7% (inactive) | 86.6% (inactive) | 44.7% (inactive) | 87% (inactive) | 14.5% (inactive) | 9.53% (active) | –
4 | COC(=O)c1[nH]nc(OC)c1C1(C(C#N)c2nc3ccccc3s2)CCCc2ccccc21 (stereo not drawn) | 102% (inactive) | 95.8% (inactive) | 86.4% (inactive) | 96.7% (inactive) | 96.5% (inactive) | 79.5% (inactive) | 97.8% (inactive) | 79.6% (inactive) | 95% (inactive) | 88.7% (inactive) | 88.5% (inactive) | 86% (inactive) | 72.4% (inactive) | 139% (inactive) | – | 94.5% (inactive) | 109% (inactive) | 96.5% (inactive) | 102% (inactive) | 78.9% (inactive)
5 | CCOC(=O)c1nnn(Cc2cc(=O)oc3c2ccc2ccccc23)c1C | 104% (inactive) | 96.7% (inactive) | 91.6% (inactive) | 98.2% (inactive) | 104% (inactive) | 89.2% (inactive) | 101% (inactive) | 98.7% (inactive) | 101% (inactive) | 110% (inactive) | 105% (inactive) | 96.7% (inactive) | 77.3% (inactive) | 101% (inactive) | – | 98% (inactive) | 108% (inactive) | 88.2% (inactive) | 108% (inactive) | 109% (inactive)
6 | Cc1nc(-n2[nH]c(=O)ccc2=O)sc1N=Nc1ccccc1 | 101% (inactive) | 110% (inactive) | 95.7% (inactive) | 99.3% (inactive) | 100% (inactive) | 95.8% (inactive) | 97.4% (inactive) | 93.3% (inactive) | 102% (inactive) | 108% (inactive) | 96.5% (inactive) | 97.7% (inactive) | 84.1% (inactive) | 121% (inactive) | 99.5% (inactive) | 91.5% (inactive) | 105% (inactive) | 100% (inactive) | 99.4% (inactive) | –
7 | N#CC1=C(N)Oc2c(sc3c(Br)cccc23)C1c1ccccn1 (stereo not drawn) | 28.5% (inactive) | 10.6% (inactive) | 61.2% (inactive) | 48.4% (inactive) | 36.5% (inactive) | 40.6% (inactive) | 40.8% (inactive) | 18.3% (inactive) | 38.7% (inactive) | 2.4% (active) | 53.4% (inactive) | 43.9% (inactive) | 46.7% (inactive) | 64.6% (inactive) | – | 87.4% (inactive) | 37.9% (inactive) | 22.1% (inactive) | 28.9% (inactive) | 65.3% (inactive)
8 | OCCN1CCN(CC/C=C2\c3ccccc3Sc3ccc(Cl)cc32)CC1 | -38.8% (active) and 8.86% (active) | -41.8% (active) and -43.3% (active) | 60.2% (inactive) and 133% (inactive) | 58.4% (inactive) and 72.6% (inactive) | 27.6% (inactive) and 28.6% (inactive) | 33.6% (inactive) and 39.2% (inactive) | -83.5% (active) and -91.7% (active) | -93.8% (active) and -68.5% (active) | -30.2% (active) and 1.96% (active) | 46.5% (inactive) and -10.9% (active) | 80.8% (inactive) and 60.3% (inactive) | 63% (inactive) and 64.3% (inactive) | 39.9% (inactive) and 2.89% (active) | 57.7% (inactive) | – | 53.5% (inactive) | 45.4% (inactive) and 60.5% (inactive) | -17.7% (active) and 23.8% (inactive) | -52.7% (active) and -10.3% (active) | -100% (active) and -78.1% (active)
9 | O=[N+]([O-])c1ccc2[nH]c3nccc(NCc4cccc(Cl)c4)c3c2c1 | 83.2% (inactive) | 76.3% (inactive) | 7.78% (active) | 53.3% (inactive) | 43.1% (inactive) | 67.5% (inactive) | 83.7% (inactive) | 82.2% (inactive) | 81.4% (inactive) | 93% (inactive) | 50.8% (inactive) | 86.5% (inactive) | 87.2% (inactive) | 72.8% (inactive) | 68.2% (inactive) | 60.2% (inactive) | 71.4% (inactive) | 79.6% (inactive) | 75.9% (inactive) | –
10 | CC[C@H](C)[C@H](NC(=O)[C@H](CCCCN)NC(=O)[C@H](CCCCN)NC(=O)[C@@H](NC(=O)[C@@H](NC(=O)[C@@H](N)Cc1cnc[nH]1)[C@@H](C)CC)[C@@H](C)CC)C(=O)N[C@@H](CCCNC(=N)N)C(=O)N[C@H](C(=O)N[C@@H](Cc1c[nH]c2ccccc12)C(=O)N[C@@H](Cc1ccc(O)cc1)C(=O)N[C@@H](CCCNC(=N)N)C(=O)N[C@@H](CCCCN)C(=O)N[C@@H](C)C(=O)N[C@@H](Cc1c[nH]c2ccccc12)C(=O)N[C@@H](Cc1cnc[nH]1)C(=O)N[C@H](C(=O)N[C@@H](CC(C)C)C(=O)NCC(=O)N[C@@H](CCCCN)C(=O)N[C@H](C(N)=O)C(C)C)C(C)C)[C@@H](C)O | 21.4% (inactive) | 60.4% (inactive) | 72.7% (inactive) | 58.6% (inactive) | 20.2% (inactive) | 67.1% (inactive) | 13.2% (inactive) | -56.3% (active) | 70.5% (inactive) | 12.7% (inactive) | -26.4% (active) | 12.1% (inactive) | 81.9% (inactive) | -16.8% (active) | 70.8% (inactive) | 17.5% (inactive) | 66.2% (inactive) | 76.2% (inactive) | 56.7% (inactive) | –
11 | O=Nc1ccc(NO)c2ccccc12 | 99.5% (inactive) and 95.7% (inactive) | 106% (inactive) and 35.3% (inactive) | 95.8% (inactive) and 90.8% (inactive) | 118% (inactive) and 99% (inactive) | 101% (inactive) and 79% (inactive) | 81.9% (inactive) and 36.4% (inactive) | 94.1% (inactive) and 81.3% (inactive) | 95.9% (inactive) and 61.9% (inactive) | 102% (inactive) and 17.4% (inactive) | 103% (inactive) and 59.7% (inactive) | – | 103% (inactive) and 60.5% (inactive) | 88.7% (inactive) and 65.3% (inactive) | 132% (inactive) and 125% (inactive) | 97.6% (inactive) and 79.2% (inactive) | 83.8% (inactive) and 80.3% (inactive) | 74% (inactive) and 102% (inactive) | 106% (inactive) and 57.6% (inactive) | 108% (inactive) and 74.1% (inactive) | 113% (inactive) and 94.6% (inactive)
12 | COc1ccc(C(=O)N/N=C/c2ccc(O)cc2O)cc1Nc1ccnc(C(F)(F)F)c1 | 40.1% (inactive) | 37.4% (inactive) | 26.4% (inactive) | 34.2% (inactive) | 28.3% (inactive) | 64.5% (inactive) | 24.2% (inactive) | 1.67% (active) | 8.4% (active) | 61.5% (inactive) | 26.9% (inactive) | 33.1% (inactive) | 30.4% (inactive) | 53.4% (inactive) | – | 39.3% (inactive) | 55.2% (inactive) | 5.69% (active) | 23.4% (inactive) | 42.9% (inactive)
